Assay outcomes from PubChem.
Sampled rows, rich in hits. Any-hit rate of the full collection: about 4.2%.
uPA generation = cell surface uPA generation inhibition; 330,000 compounds, 0.31% hits; cell surface uPA generation assay, qHTS; Potency, µM (series often up to 38.3 µM), without a hit: at the highest dose activity change, negative = inhibition, actives largely listed as inhibitors; active = well fitted inhibition curve with a large enough effect; inconclusive = small, poorly fitted or top-dose-only effect; inactive = no such curve, though single readings can be large or run the other way; tested in mouse RAW 264.7 cells; note: potency is the fitted concentration of half-maximal effect; % is set by controls: 0 for no effect and ±100 for the full control effect; nearly all actives have a fitted effect of over 55% in size
Sfp inh = inhibitors of Bacillus subtilis Sfp phosphopantetheinyl transferase; Q9F4F7; Biochemical Sfp PPTase activity, qHTS; Potency, µM, inactives show largest response in the series, negative = inhibition, actives largely listed as inhibitors; 310,000 compounds, 3.5% hits; AID 1490;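 note: the enzyme is Sfp with the accession as filed and its product quenches rhodamine fluorescence; potency is the fitted concentration of half-maximal effect; 0% = enzyme reaction without inhibitor and -100% = no enzyme wells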
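Fluorescence-quenching assay with 15 nM Sfp, 5 uM rhodamine-CoA and 12.5 uM BHQ-2-labelled ybbR peptide in pH 7.6 Hepes/MgCl2 buffer. Enzyme was pre-incubated with compound for 15 min at room temperature. Rate was taken from the 30-min fluorescence change (525/598 nm).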
ClpP mod = qHTS Assay for Activators of ClpP | ATP-dependent Clp protease proteolytic subunit (Bacillus subtilis (strain 168)), P80244 | purified B. subtilis ClpP, FRET peptide cleavage, 20 min | Potency, µM (series often up to 57.5 µM), for the others: at the highest dose activity change, negative = active | 340,000 compounds, 1.9% hits; active = well fitted falling curve with a large enough effect; inconclusive = small, poorly fitted or top-dose-only effect; inactive = no such curve, though single readings can be large or run the other way; note: potency is the fitted concentration of half-maximal effect; the source files actives as falling curves though it sought activators and does not explain the sign; nearly all actives have a fitted effect of over 65% in size
Target sequence (P80244 whole entry, looked up): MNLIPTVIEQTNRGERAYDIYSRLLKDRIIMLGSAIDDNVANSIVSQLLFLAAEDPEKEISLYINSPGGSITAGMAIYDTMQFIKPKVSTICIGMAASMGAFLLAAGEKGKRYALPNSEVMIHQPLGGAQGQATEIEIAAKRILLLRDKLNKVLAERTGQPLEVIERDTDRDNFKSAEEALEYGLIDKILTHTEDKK
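Buffer: 100 mM Tris/HCl pH8, 100 mM KCl, 0.05% low protease BSA, 2.5% glycerol, 0.01% Tween-20. ClpP 10 microg/mL final; 20 min RT; delta FRET normalized to ADEP and DMSO controls.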
TCR act = T cell receptor activation; 330,000 tested, under 10 active; primary human leukocytes, anti-CD3, IL-2 HTRF, 48 h; AID 504894; Potency, µM (titrated, usually from 9.22 µM), without a hit: at the top dose activation of IL-2 secretion, most hits filed as activators; note: % of control where 0% means no effect
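HTRF read-out of IL-2 secretion: europium cryptate donor excited at 320nm, d2 acceptor emission at 665nm. Cells were primary human leukocytes incubated 48 hr with compounds and a-CD3 beads, supplying TCR signal only.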
Sfp inh conf = confirmation of Bacillus subtilis Sfp PPTase inhibitors | shares compounds with Sfp inh | Sfp PPTase enzymatic assay, qHTS titration | Potency, µM (titrated, usually from 114 µM), without a hit: at the top dose activity change, negative = inhibition, usual class: inhibitors | 380 compounds, 79% hits;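 note: potency is the fitted concentration of half-maximal effect; plate controls were uninhibited Sfp reaction for no effect and no enzyme control for full effect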
Target sequence (Q9F4F7 whole entry, looked up): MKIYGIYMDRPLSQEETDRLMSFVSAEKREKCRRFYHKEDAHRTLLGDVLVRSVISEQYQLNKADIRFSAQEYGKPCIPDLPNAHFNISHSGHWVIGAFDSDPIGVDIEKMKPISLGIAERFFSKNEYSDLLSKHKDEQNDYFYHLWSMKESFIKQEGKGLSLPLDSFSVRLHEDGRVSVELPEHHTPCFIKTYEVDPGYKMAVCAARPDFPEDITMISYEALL
Sfp PPTase gel = Blocks Sfp PPTase activity, gel read-out. 210 compounds, 20% hits. purified Sfp, gel-based phosphopantetheinylation read-out. Potency, µM, most hits filed as inhibitors. shares compounds with Sfp inh;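 active = potency below 100 µM; inconclusive = dose-dependent response but potency above 100 µM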;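 note: band intensities scaled against SCH202676 control wells before curve fitting; potency is an IC50 for inhibitors of Sfp transfer activity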
Numbers without * were called inactive; i = inactive; ? = inconclusive; . = no result given; [ ] = dose if it differs, or a comment. Unless noted, calls come from the whole dose curve; as a rule, active = well fitted curve in the direction sought with a large enough effect; inconclusive = small, poorly fitted or top-dose-only effect, or another doubt; inactive = no such curve, though single readings can be large; an effect the other way counts as inactive or inconclusive.

SMILES	uPA generation	Sfp inh	ClpP mod	TCR act	Sfp inh conf	Sfp PPTase gel
COc1ccc(NS(=O)(=O)c2ccc3c(c2)CCCN3C(=O)C2CCC2)cc1OC	.	.	1%	.	.	.
Cc1cc(O)c(C2=Nc3ccccc3SC(c3ccc(Cl)cc3)C2)c(=O)o1 (stereo not drawn)	0%	14µM*	0%	0%[46.1 µM]	53µM*	?
NC(=O)NCCC1=CCCCC1	-4%	14%	0%	14%	.	.
N#Cc1c(-c2ccccc2)cc(-c2ccccc2)nc1SCC(=O)NCC(=O)O	0%	20µM*	.	-2%	.	.
COc1ccc(-c2ccc(SCC(=O)NCc3ccco3)nn2)cc1OC	-8%	50µM*	-2%	6%	.	.
O=C(O)Cc1sc(Nc2ccc(Cl)cc2)nc1-c1cccs1	-1%	1.3µM*	.	0%	59µM*	.
COCCCn1c(SCC(=O)Nc2ccccc2OC)nc2c(sc3ccccc32)c1=O	.	.	0%	.	.	.
O=c1[nH]c(=S)[nH]c2c1CN(Cc1ccc(F)cc1)CC2	17%	-25%	-1%	-1%	.	.
Cc1ccc(Cn2cnc3c(oc4ccccc43)c2=O)cc1	.	.	-7%	.	.	.
CC1CC(C)CN(C(=O)COC(=O)c2ccc(Cl)nc2)C1 (stereo not drawn)	0%	.	.	-6%	.	.
COc1ccc(C(=O)NC(=S)NNC(=O)c2cnccn2)cc1	-1%	-15%	-2%	0%[46.1 µM]	.	.
Cc1nc2cc(-c3ccccc3)sc2c(=O)n1N	-11%	10%	-10%	4%	.	.
Cc1cc(C)c2nc(N(CCN(C)C)C(=O)c3ccc4ccccc4c3)sc2c1	-5%	56µM*	-12%	-2%	.	.
Cc1sc(NC(=O)c2ccccc2)c(C(=O)NC(C)C)c1C	2%	14%	?	.	.	.
CCN(CC)c1ccc(/C=C/c2nc3ccccc3s2)cc1	.	18µM*	.	.	33µM*	i
CCOc1ccc(C2C(C(N)=O)=C(C)Nc3nc(-c4ccc(OC)cc4)nn32)cc1 (stereo not drawn)	.	.	32%	.	.	.
O=C1NC(c2ccccc2)(C(F)(F)F)SC2=CCCCCN12 (stereo not drawn)	2%	20µM*	0%	-7%	47µM*	i
COc1ccc(/C=N/c2oc(-c3ccccc3)cc2C#N)cc1OC	0%	79µM*	?	6%	.	.
CCOc1ccc(C(=O)CC(NCc2cccs2)C(=O)O)cc1 (stereo not drawn)	-13%	11µM*	.	-1%	37µM*	.
CC(C)Nc1nc(NCCOc2ccccc2)c2sccc2n1	.	.	-15%	.	.	.
Cc1nc2n(c(=O)c1CCN1CCC(c3noc4cc(F)ccc34)CC1)CCC[C@@H]2O	.	.	-1%	.	.	.
CCCCCc1ccc(OCCCC[n+]2cccc(C)c2)c(CCCCC)c1	-11%	-8%	.	-2%	.	.
c1ccc(OCc2nnc3n2N=C(c2ccccc2)CS3)cc1	-1%	16µM*	0%	-11%	17µM*	.
CC(C)C[C@H](NC(=O)[C@@H]1CCCN1C(=O)[C@H](Cc1ccccc1)NC(=O)[C@H](C)NC(=O)[C@H](CCC(=O)O)NC(=O)[C@H](C)NC(=O)[C@H](CO)NC(=O)[C@H](CCC(=O)O)NC(=O)[C@H](CC(=O)O)NC(=O)[C@H](CCC(=O)O)NC(=O)[C@H](C)NC(=O)CNC(=O)[C@H](CC(N)=O)NC(=O)[C@@H]1CCCN1C(=O)[C@H](Cc1ccc(O)cc1)NC(=O)[C@@H](NC(=O)[C@H](CCCCN)NC(=O)[C@@H](NC(=O)[C@@H]1CCCN1C(=O)[C@@H](N)CCCNC(=N)N)C(C)C)C(C)C)C(=O)N[C@@H](CCC(=O)O)C(=O)N[C@@H](Cc1ccccc1)C(=O)O	.	5%	.	.	.	.
CN(Cc1cccs1)c1ncnc2sccc12	-9%	79µM*	0%	.	.	.
SMILES	uPA generation	Sfp inh	ClpP mod	TCR act	Sfp inh conf	Sfp PPTase gel
Cc1sc2c(c1C)C(=O)NC(c1ccccc1F)N2 (stereo not drawn)	-1%	7.9µM*	.	1%	7.4µM*	i
O=C(Nc1nnc(-c2ccncc2)o1)c1ccc2ccccc2c1	-2%	18%	-4%	5%	.	.
O=C(NCCCN1CCOCC1)c1ccc2c(=O)n(CCc3ccccc3)c(=O)[nH]c2c1	1%	11%	?	7%	.	.
CCOc1ccc2[nH]c(=O)c(CN(Cc3ccco3)C(=O)c3cccc(F)c3)cc2c1	4%	-16%	32µM*	3%	.	.
CC(C)(C)C(=O)OCOP(=O)(COCCn1cnc2c(N)ncnc21)OCOC(=O)C(C)(C)C	.	56µM*	.	.	?	?
c1ccc2c(c1)[nH]c1nc(SCCN3CCOCC3)nnc12	2%	4.5µM*	-3%	2%	9.4µM*	.
CCN(CC)S(=O)(=O)c1ccc(NC(=O)c2cc(-c3cccs3)nc3ccccc23)cc1	-9%	4%	28µM*	-4%[46.1 µM]	.	.
Cc1ccc(Nc2nc(N)c3ccccc3n2)cc1C	7.1µM*	-25%	-6%	.	.	.
Cc1ccc(C(=O)COC(=O)c2ccc3c(c2)C(=O)N(c2cccc4ncccc24)C3=O)cc1	-11%	79µM*	-1%	2%[46.1 µM]	.	.
Cc1c(C(=O)OCC2CCCO2)[nH]c2c1C(=O)CC(c1ccco1)C2 (stereo not drawn)	-19%	16µM*	-1%	3%	37µM*	i
CCN1CCN(Cc2ccc(NC(=O)c3cc(NC(=O)c4cnn(-c5ccccc5)c4N)cc(OC)c3)cc2C(F)(F)F)CC1	-18%	-16%	-4%	1%	.	.
O=C(NC(=S)Nc1ccccc1Cl)c1csnn1	-4%	50µM*	-1%	-1%	.	.
COCC(O)Cn1ccnc1[N+](=O)[O-] (stereo not drawn)	.	.	1%	.	.	.
COc1ccc(-c2cc(NCc3ccccn3)n3ncnc3n2)cc1	10%	-19%	5%	-1%	.	.
COc1cc(-c2ccc(NC(=O)NC3CC3)c(OC)c2)ccc1NC(=O)NC1CC1	.	6%	.	.	.	.
O=C(CN1CCN(S(=O)(=O)c2ccc(F)cc2)CC1)Nc1cccc(C(F)(F)F)c1	-5%	10%	28µM*	0%	.	.
O=C(N/N=C/c1ccc(N2CCCCC2)o1)C(O)(c1ccccc1)c1ccccc1	.	8.9µM*	.	3%[46.1 µM]	37µM*	.
CCSc1nnc(NC(=O)C2CCCCC2C(=O)OCC(F)(F)C(F)F)s1 (stereo not drawn)	.	22µM*	2%	-4%	53µM*	.
O=[N+]([O-])c1cn(-c2nc(-c3ccco3)cc(C(F)(F)F)n2)cn1	4%	5%	-4%	-1%	.	.
Cc1noc(C)c1-c1ccc2ncnc(NCc3cccc(C(F)(F)F)c3)c2c1	.	7%	.	.	.	.
CC(NC(=O)c1ccccc1[N+](=O)[O-])C1CC2CCC1C2 (stereo not drawn)	5%	5%	25µM*	-2%	.	.
Cc1ccc2[nH]c3c(=O)n(CC(=O)N4CCN(C)CC4)ncc3c2c1	?	11%	4%	-1%	.	.
Cc1cc(NC(=O)CN2C(=O)CC(c3ccco3)Sc3ccccc32)no1 (stereo not drawn)	3%	2.5µM*	-3%	-4%[46.1 µM]	15µM*	i
CCn1cc(C(=O)NCCCOC(C)C)c(=O)c2cc(S(=O)(=O)N3CCOCC3)ccc21	19%	14%	-9%	3%	.	.
CC(C)(C)OC(=O)N1CCC[C@H]1C(=O)N/N=C/c1ccc2nccnc2c1	-2%	7%	-1%	-2%	.	.
